Bioassay records (PubChem)
Tau FP inhib: qHTS for Inhibitors of Tau Fibril Formation, Fluorescence Polarization; actives 0.39% (n = 280,000); AID 1468, 2008; Potency, µM (series often up to 57.7 µM), inactives show at the highest dose activity, negative = inhibition, most hits filed as inhibitors; K18 P301L tau heparin fibrillization, Alexa594 FP, 6 h; Microtubule-associated protein tau (Homo sapiens), P10636; also: potency is read from the fitted curve at half-maximal effect; nearly all actives have a fitted effect of over 55% in size
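Heparin (20 uM) drove fibril formation of recombinant tau K18 P301L, 15 uM unlabeled with 0.24 uM Alexa 594 label, for 6 hr at 37 C in 100 mM sodium acetate pH 7. Fluorescence polarization (555/632 nm) read 1 hr after 30 uM ThT.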
KDM4E inh: qHTS Assay for Inhibitors of Human Jumonji Domain Containing 2E (JMJD2E) | Lysine-specific demethylase 4E (Homo sapiens), B2RXH2 | Potency, µM (top dose mostly 57.1 µM), without a hit: top-dose activity change, negative = inhibition, usual class: inhibitors | actives 1.6% (n = 230,000) | JMJD2E catalytic domain, FDH-coupled NADH fluorescence (FDH is formaldehyde dehydrogenase) | AID 2147, 2009; active = well fitted inhibition curve with a large enough effect, not every such curve was filed as active; inconclusive = small, poorly fitted or top-dose-only effect, or another doubt; inactive = no such curve, though single readings can be large or run the other way;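 also: potency is read from the fitted curve at half-maximal effect; 0% = wells with enzyme and -100% = buffer wells without enzyme; nearly all actives have a fitted effect of over 50% in size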
Target sequence (B2RXH2 1-337 limits assumed): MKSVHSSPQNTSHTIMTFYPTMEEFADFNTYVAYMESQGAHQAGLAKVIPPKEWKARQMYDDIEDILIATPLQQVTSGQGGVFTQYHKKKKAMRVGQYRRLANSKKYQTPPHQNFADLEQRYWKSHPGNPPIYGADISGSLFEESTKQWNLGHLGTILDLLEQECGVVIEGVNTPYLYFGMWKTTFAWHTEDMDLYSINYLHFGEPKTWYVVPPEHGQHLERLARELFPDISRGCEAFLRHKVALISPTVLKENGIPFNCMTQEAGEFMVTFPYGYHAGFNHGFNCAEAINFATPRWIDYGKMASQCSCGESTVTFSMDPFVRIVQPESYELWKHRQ
PNC inhibitor: High Content Assay for Compounds that inhibit the Assembly of the Perinucleolar Compartment. AID 2417, 2010. actives 3.1% (n = 140,000). PC3M PTB-GFP, PNC prevalence imaging, 16 h; active compounds read low. activity change (PNC), negative = inhibition, % at 10 µM;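 active = readout at or below -70, meaning at least 70% loss of cells showing the perinucleolar compartment, a nuclear body marking cancer cells; inconclusive = readout between -30 and a set limit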;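 also: plate controls were DMSO wells for no effect and camptothecin positive control wells for full effect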
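PC3M cells stably expressing PTB-GFP, 750–1000 cells/well, treated 16 h at 37 °C with compound (23 nl of library stock), in duplicate. After paraformaldehyde fixation and Hoechst stain, imaged at 20x; PNC prevalence scored by image analysis.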
Tau fluor cs: Counterscreen qHTS for Inhibitors of Tau Fibril Formation, Fluorescence Polarization; tau K18 P301L Alexa594 fluorescence, heparin fibrillization; actives 0.93% (n = 280,000); Potency, µM (titrated, usually from 57.7 µM), without a hit: at the top dose activity change, negative = decrease; also: potency is read from the fitted curve at half-maximal effect; nearly all actives have a fitted effect of over 55% in size
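Human K18 P301L tau (15 uM unlabeled plus 0.24 uM Alexa 594-labeled, final) in 100 mM sodium acetate pH 7 was mixed with compound and 20 uM heparin and incubated 6 hr at 37 C.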
NPSR antag: qHTS Assay for Antagonists of the Neuropeptide S Receptor: cAMP Signal Transduction; CHO-NPSR cells, cAMP TR-FRET, antagonist mode; Potency, µM (series often up to 38.3 µM), without a hit: at the top dose activity change, negative = inhibition, hits mostly inhibitors; actives 1% (n = 220,000); Q6W5P4; also: potency is read from the fitted curve at half-maximal effect; nearly all actives have a fitted effect of over 50% in size
Target sequence (Q6W5P4 whole entry, looked up): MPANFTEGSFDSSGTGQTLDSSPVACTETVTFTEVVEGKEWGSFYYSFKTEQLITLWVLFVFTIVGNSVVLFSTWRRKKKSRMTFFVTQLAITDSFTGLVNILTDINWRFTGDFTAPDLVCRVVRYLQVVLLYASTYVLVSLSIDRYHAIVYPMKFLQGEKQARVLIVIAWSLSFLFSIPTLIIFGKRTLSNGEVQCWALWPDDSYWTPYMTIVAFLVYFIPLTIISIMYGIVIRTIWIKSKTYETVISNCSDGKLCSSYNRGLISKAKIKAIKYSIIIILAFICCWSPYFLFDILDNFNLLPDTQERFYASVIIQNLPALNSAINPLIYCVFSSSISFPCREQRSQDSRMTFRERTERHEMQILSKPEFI
Tau ThT inhib: qHTS for Inhibitors of Tau Fibril Formation, Thioflavin T Binding | actives 2.1% (n = 270,000) | recombinant tau K18 P301L (four-repeat tau fragment), heparin-induced fibrillization, ThT fluorescence | Microtubule-associated protein tau (Homo sapiens), P10636 | Potency, µM (highest dose often 57.4 µM), for inactives: top-dose activity, negative = inhibition, usual class: inhibitors; also: potency is read from the fitted curve at half-maximal effect; nearly all actives have a fitted effect of over 55% in size
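Tau K18 P301L fragment (15 uM unlabeled plus 0.24 uM Alexa 594-labeled) in 100 mM sodium acetate pH 7 with compound, fibrillization induced by 20 uM heparin for 6 hr at 37 C. Thioflavin T (30 uM) added, fluorescence read after 1 hr (ex 450, em 510 nm).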
Starred values were filed as active, the others as inactive; ? = inconclusive; nt = no result given; ! = not confirmed by another sample; [ ] = dose if it differs, or a comment. Shown are actives, neighbours in structure and some others; about 5.1% of the full set was active somewhere. Unless noted, calls follow the shape of the dose curve; as a rule, active = well fitted curve in the direction sought with a large enough effect; inconclusive = small, poorly fitted or top-dose-only effect, or another doubt; inactive = no such curve, though single readings can be large; an effect the other way counts as inactive or inconclusive. Unless noted, % is scaled to controls: 0 for no effect and ±100 for the full control effect.

SMILES	Tau FP inhib	KDM4E inh	PNC inhibitor	Tau fluor cs	NPSR antag	Tau ThT inhib
CC(=O)OC1CC(OC(C)=O)[C@]2(C)C(CC(OC(C)=O)[C@]3(C)C2CC[C@@]2(C)C(c4ccoc4)C(=O)C4O[C@]432)C1(C)C (stereo partly specified)	3.5%	-3.9%	nt	-11.8%	nt	-13.1%
Cc1o[nH]c(=O)c1C[C@H](N)C(=O)O	-4.7%	-8.7%	nt	-10.6%	nt	?
CC(=O)OC(C)(C)/C=C/C(=O)[C@](C)(O)[C@H]1[C@H](O)C[C@@]2(C)[C@@H]3CC=C4[C@H](C[C@H](O)C(=O)C4(C)C)[C@]3(C)C(=O)C[C@]12C	-5.0%	5.3%	-114.6*	-13.0%	-2.2%	?
O=C(/C=C/c1ccc(Cl)cc1)N[C@@]12CCC(=O)[C@@H]3Oc4c(O)ccc5c4[C@@]31CCN(CC1CC1)C2C5	-0.7%	nt	nt	-20.7%	nt	4.8%
CN1C(=O)C(=Cc2ccc(N3CCCCC3)o2)C(=O)N(C)C1=S	?	-3.4%	-100.0*	-8.6%	-2.9%[46.1 µM]	-9.3%
O=C1NO[C@H]2[C@@H]1CN[C@@H]2C(=O)O	-6.9%	-20.5%	nt	-5.5%	nt	-5.0%
Brc1ccc2[nH]cc(/C=N/N3CCCCC3)c2c1	16.1%	-14.9%	-9.9	11.2µM*[quencher]	-3.1%	?
CS(=O)(=O)c1ncc(Cl)c(C(=O)Nc2c(C(=O)Nc3ccccc3)oc3ccccc23)n1	-7.2%	nt	nt	-27.9%	nt	8.91µM*
Cc1cccc(OCC(=O)Nc2cc(-c3ccccc3F)nn2-c2ccccc2)c1	?	nt	nt	-0.6%	nt	-2.3%
CCCCC/C=C\C/C=C\C/C=C\C/C=C\CCCC(=O)NCCCl	-16.7%	nt	nt	6.3%	nt	?
O=C(OCC(=O)c1ccc([N+](=O)[O-])cc1)/C(=C\c1ccc(Cl)cc1)NC(=O)c1ccccc1	-7.8%	-17.8%	17.8	?	-3.9%[46.1 µM]	12.6µM*
Oc1ccc2c3c1O[C@H]1c4c(c5ccccc5n4Cc4ccccc4)C[C@@]4(O)C(C2)N(CC2CC2)CC[C@]314	3.1%	nt	nt	?	nt	-17.5%
O=c1[nH]c(=O)n([C@H]2C[C@H](O)[C@@H](CO)O2)cc1/C=C/Br	-3.0%	1.5%	nt	-2.0%	?	-4.3%
COc1cc2c(c(OC)c1OC)-c1ccc(O)c(=O)cc1[C@H](N)CC2	nt	7.94µM*	nt	nt	nt	nt
N#CC(C#N)=Cc1cc(O)c(O)c(O)c1	22.4µM*!	2µM*	nt	?	?	12.6µM*!
O=C1NC(=O)C(=Cc2ccc(N3CCOCC3)o2)C(=O)N1	-8.0%	17.8µM*	nt	1.7%	-25.4%	?
Cc1ccc(-c2nnc(Nc3ccc(O)cc3)c3ccccc23)cc1S(=O)(=O)N1CCOCC1	?	nt	nt	?	nt	-2.9%
C[C@H]1OC[C@@H](C[N+](C)(C)C)O1	-11.7%	25.1µM*!	5.0	-12.6%	20.0%	-14.3%
O=C1NC(=O)N(c2ccccc2)C(=O)/C1=C/c1ccoc1	-9.3%	-5.7%	nt	-5.5%	0.1%	?
CCn1c(P(C)(=O)O)nc2ccccc21	-3.1%	7.1%	-15.5	-7.3%	-5.8%[46.1 µM]	-8.8%
Oc1ccc2c3c1O[C@H]1c4[nH]c5c(c4C[C@@]4(O)[C@@H](C2)N(CC2CC2)CC[C@]314)C[C@]1(O)[C@H]2Cc3ccc(O)c4c3[C@@]1(CCN2CC1CC1)[C@@H]5O4	-4.7%	?	nt	-12.5%	nt	?
CCC(=O)Oc1ccc2c(c1)CCC1C2CC[C@]2(C)C(OC(=O)CC)CCC12 (stereo partly specified)	9.5%	nt	nt	-18.4%	nt	?
O=C(c1ccc2nc(-c3ccco3)c(-c3ccco3)nc2c1)N1CCC2(CC1)OCCO2	20µM*	?	6.7	?	-20.8%[46.1 µM]	8.91µM*
O=C(N/N=C/c1c(O)n(CCc2ccc(F)cc2)c(=O)[nH]c1=O)c1ccccc1	-2.9%	20µM*	nt	-17.0%	1.2%	nt
CC(C)=CCC12CN3CCN(CC(C3)C1=O)C2	-14.6%	-2.0%	-87.8*	9.1%	18.9%[46.1 µM]	8.8%
SMILES	Tau FP inhib	KDM4E inh	PNC inhibitor	Tau fluor cs	NPSR antag	Tau ThT inhib
Cc1ccc(NC(=O)C2CCN(C(=O)c3cnn(-c4ccccc4)c3-n3cccc3)CC2)cc1Cl	-8.7%	nt	nt	?	nt	-4.4%
O=C1NC(=O)N(c2cccc(Cl)c2)C(=O)/C1=C\c1ccc(Sc2nc3ccccc3[nH]2)o1	?	?	1.3	?	-43.8%	12.6µM*
O=C(/C=C/c1ccccc1)c1c(O)n(CCc2ccccc2)c(=O)[nH]c1=O	-4.8%	?	?	-11.6%	12.6µM*	?
C/C(O)=C(/C#N)C(=O)Nc1cc(Br)ccc1Br	2.8%	-8.0%	nt	-8.2%	nt	-15.1%
Cc1ccc(N2C(=O)/C(=C/c3ccc(CN(CCC#N)S(C)(=O)=O)o3)C(=O)NC2=S)cc1	?	?	21.6	-22.0%	-22.2%[46.1 µM]	22.4µM*
CCN(CC)c1ccc(N=Cc2c(O)n(-c3ccccc3C)c(=O)[nH]c2=O)cc1	0.3%	-25.0%	10.2	-30.0%	-14.6%[46.1 µM]	20µM*
CCCc1cc(N2CCN(c3ccc(OC)cc3)CC2)n2cnnc2n1	6.5%	nt	nt	-7.3%	nt	?
O=C1NC(=O)N(Cc2ccco2)C(=O)/C1=C/c1ccc(-c2cccc([N+](=O)[O-])c2)o1	6.2%	?	18.6	-14.9%	?	?
N#CC(C#N)=NNc1ccc([N+](=O)[O-])cc1	0.4%	-11.2%	nt	?	3.98µM*	nt
CC[C@H](C)[C@H](NC(=O)[C@H](CCCN=C(N)N)NC(=O)[C@H](CCCN=C(N)N)NC(=O)[C@H](CC(C)C)NC(=O)[C@H](Cc1ccccc1)NC(=O)CNC(=O)CNC(=O)[C@@H](N)Cc1ccc(O)cc1)C(=O)O	-6.2%	nt	nt	-9.0%	nt	-6.2%
COc1cc(/C=C/C(=O)c2c(O)n(CCc3ccccc3)c(=O)[nH]c2=O)ccc1O	-9.5%	2.4%	12.2	-12.7%	10µM*	?
CCN1C(=O)/C(=C/c2ccc(N(CC)CC)cc2OC)C(=O)NC1=S	-14.8%	?	nt	-17.9%	-57.4%	?
COc1c(C)cc(Br)cc1C(=O)Nc1ccc(-c2nc3ncccc3o2)cc1	-4.2%	nt	nt	-15.9%	nt	?
COc1cccc(-n2c(O)c(C=NCc3ccc4c(c3)OCO4)c(=O)[nH]c2=O)c1	-6.3%	0.8%	-5.5	4.9%	-6.3%[46.1 µM]	4.3%
CC(=O)N1CCN(c2ccc(OCC3CO[C@@](Cn4ccnc4)(c4ccc(Cl)cc4Cl)O3)cc2)CC1 (stereo partly specified)	-10.1%	3.5%	nt	?	nt	?
COC(=O)[C@@H]1C[C@H](OC(C)=O)C(=O)[C@H]2[C@@]1(C)CC[C@H]1C(=O)O[C@H](c3ccoc3)C[C@]21C	-5.0%	nt	nt	-3.1%	nt	-10.5%
C/C(O)=C1\C(=O)[C@@H]2[C@H]3c4c[nH]c5cccc(c45)C[C@H]3C(C)(C)N2C1=O	-2.5%	nt	nt	-17.9%	nt	?
